# HIF act – HIF pathway transcriptional activation | U2OS HRE-luciferase reporter, luminescence; normalized: DMSO 0%, desferrioxamine 100% | activation, % at 7.5 µM (by protocol) | 300,000 tested, 0.32% active;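 active means mean activation of at least 10% of the iron chelator positive control signal, with at least half of replicates also reaching 10%; inconclusive means mean and replicate majority disagree about reaching 10%; inactive means mean and most replicates under 10%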
# PLC-beta3 inh – inhibitors of human phospholipase C beta3; Q01970; Purified PLC-beta3, fluorogenic substrate, fluorescence; inhibition, % at 12.2 µM; 370,000 tested, 0.18% active
# Target sequence (Q01970 whole entry, looked up): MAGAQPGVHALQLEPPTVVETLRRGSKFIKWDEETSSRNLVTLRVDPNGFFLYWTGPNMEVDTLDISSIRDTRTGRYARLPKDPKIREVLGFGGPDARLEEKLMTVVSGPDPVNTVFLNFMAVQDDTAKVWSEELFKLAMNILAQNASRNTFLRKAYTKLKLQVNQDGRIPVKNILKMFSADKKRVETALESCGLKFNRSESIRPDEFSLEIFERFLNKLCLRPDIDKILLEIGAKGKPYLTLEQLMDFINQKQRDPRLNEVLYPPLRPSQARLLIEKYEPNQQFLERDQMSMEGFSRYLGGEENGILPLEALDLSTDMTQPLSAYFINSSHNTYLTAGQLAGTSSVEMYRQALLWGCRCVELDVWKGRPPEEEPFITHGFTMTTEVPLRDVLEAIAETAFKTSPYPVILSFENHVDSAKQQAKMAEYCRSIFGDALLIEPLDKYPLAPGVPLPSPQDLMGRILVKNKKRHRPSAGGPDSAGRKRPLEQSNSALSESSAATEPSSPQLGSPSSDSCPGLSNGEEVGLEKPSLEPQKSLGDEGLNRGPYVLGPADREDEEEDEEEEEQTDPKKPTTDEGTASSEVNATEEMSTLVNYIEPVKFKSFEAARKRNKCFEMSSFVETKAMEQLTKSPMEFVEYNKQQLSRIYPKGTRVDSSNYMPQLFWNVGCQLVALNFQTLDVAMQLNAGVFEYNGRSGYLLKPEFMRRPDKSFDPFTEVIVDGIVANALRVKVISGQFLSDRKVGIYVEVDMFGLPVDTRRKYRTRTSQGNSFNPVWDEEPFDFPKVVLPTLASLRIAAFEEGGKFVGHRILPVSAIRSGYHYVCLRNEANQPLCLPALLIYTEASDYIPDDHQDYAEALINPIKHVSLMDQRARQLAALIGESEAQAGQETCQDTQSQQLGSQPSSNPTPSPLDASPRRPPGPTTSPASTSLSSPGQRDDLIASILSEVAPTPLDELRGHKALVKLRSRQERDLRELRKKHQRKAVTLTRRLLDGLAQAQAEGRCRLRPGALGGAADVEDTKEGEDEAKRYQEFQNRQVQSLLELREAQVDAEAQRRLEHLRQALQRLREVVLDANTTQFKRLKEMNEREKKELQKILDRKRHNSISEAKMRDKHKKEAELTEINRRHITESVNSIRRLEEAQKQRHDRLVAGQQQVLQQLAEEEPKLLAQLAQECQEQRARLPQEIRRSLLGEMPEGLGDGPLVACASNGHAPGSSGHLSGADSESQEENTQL
# CR mimetic SO – caloric restriction mimetics inhibiting age-related superoxide in yeast; AID 2690; S. cerevisiae aged cells, superoxide DHE fluorescence; hits give low values; 330,000 tested, 0.18% active; superoxide response (% of plate mean), % at 10 µM;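 active means superoxide response under a set limit, about three screen SD below normal, cut at about 65% in these data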;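 further: yeast aged for seven days with compound at 30 °C before DHE staining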
# AHR act – activates the human aryl hydrocarbon receptor; P35869; AHR-responsive luciferase reporter cells, luminescence; activation, % at 5 µM; 320,000 tested, 2.5% active; in the data active means activation above about 47%
# PLC-gamma1 inh – PLC-gamma1 (human) inhibition, primary screen; purified PLC-gamma1, fluorogenic substrate, fluorescence; inhibition, % at 12.2 µM; AID 720700; 370,000 tested, 0.84% active; in the data active means inhibition above about 9.5%
# HGIII-sPLA2 inh – Blocks human group III sPLA2 activity; Q9NZ20; 370,000 tested, 0.56% active; QFRET BODIPY PC-A2 liposome hydrolysis, fluorescence; inhibition, % at 12.2 µM;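 active means inhibition above mean plus 3 SD of compounds lying within the high and low control bounds, cut at about 19% in these data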
# CR mimetic CP – yeast aging superoxide inhibition, cherry pick confirmation. shares compounds with CR mimetic SO. S. cerevisiae aging, superoxide DHE fluorescence; hits give low values. superoxide response (% of plate), % at 10 µM. 850 tested, 1% active. AID 434994;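 active means superoxide signal below 65% of the plate average of sample wells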;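 further: cells aged with compound for 7 days at 30 degrees C before staining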
# DHE fluor count – compound alters DHE oxidation or fluorescence in yeast; shares compounds with CR mimetic SO; S. cerevisiae BY4741, flow cytometry; hits give low values; fluorescence response, % at 10 µM; 850 tested, under 10 active;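 active means fluorescence response below 15%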;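 further: lower means stronger quenching of DHE signal or ROS scavenging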
# AHR act confirm – human AHR activation, confirmation; human cells, AHR-responsive luciferase reporter, luminescence; 2,300 tested, 87% active; activation, % at 9 µM; shares compounds with AHR act; in the data active means activation above about 49%;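 further: HepG2 hepatoma cells carrying a DRE-driven firefly luciferase reporter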
# PXR act counter – PXR activation, counter-screen for AHR activators. shares compounds with AHR act. AID 434939. 2,300 tested, 88% active. activation, % at 11.6 µM. cell-based PXR reporter, luciferase luminescence; in the data active means activation above about 11%;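 further: human hepatoma DPX-2 cells expressing full-length human PXR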
# PLCgamma1 ctr – counter-screen for PLC-beta3 inhibitors: inhibitors of human PLC-gamma1. inhibition, % at 12.3 µM. 3,300 tested, 3.1% active. AID 743258. purified PLC-gamma1, fluorogenic substrate, fluorescence. shares compounds with PLC-gamma1 inh; in the data active means inhibition above about 9.5%
# PLCbeta3 conf – human PLC-beta3 inhibition, confirmation; AID 743261; inhibition, % at 12.3 µM; 3,300 tested, 1% active; purified PLC-beta3, fluorogenic substrate fluorescence; shares compounds with PLC-gamma1 inh
# hGIII sPLA2 conf – human GIII-sPLA2 inhibition, confirmation; shares compounds with HGIII-sPLA2 inh; recombinant hGIII-sPLA2, BODIPY PC-A2 QFRET fluorescence; inhibition, % at 12.2 µM; 2,000 tested, 34% active; AID 743280;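 active means mean inhibition across triplicates above the hit cutoff set in the earlier primary screen, cut at about 19% in these data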
# 535nm interf – 535nm fluorescence interference, HGIII-sPLA2 counter-screen. shares compounds with HGIII-sPLA2 inh. BODIPY FL product fluorescence interference, QFRET. inhibition, % at 12.2 µM. 2,000 tested, 8.5% active. AID 743282;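 active means average inhibition above the solvent-only control mean plus 3 SD, cut at about 6% in these data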
# Hits are given with their value; - = inactive; ? = inconclusive; . = not tested or not shown. Hits are enriched below; roughly 3.9% of the tested compounds scored in any of these assays. Unless noted, no stated cut-off is given here; in the data, active means inhibition above about 11%; inactive means the rest.
SMILES,HIF act,PLC-beta3 inh,CR mimetic SO,AHR act,PLC-gamma1 inh,HGIII-sPLA2 inh,AHR act confirm,PXR act counter,others
O=C(Nc1ccc(Cl)cc1)c1csc(Cc2ccccc2)n1,-,-,-,85,-,-,-,-,
CC12CCCC[C@@H]1CCC1C2CCC2(C)C1CC[C@@]2(O)CNCCO (stereo not given in full),-,-,-,-,-,25,.,.,CR mimetic CP=-;DHE fluor count=-;hGIII sPLA2 conf=-;535nm interf=-
COC(=O)c1cc2c(c3c4cc(OC)ccc4n(C(=O)c4ccccc4)c13)C(=O)N(Cc1ccco1)C2,.,-,.,.,-,-,.,.,
CCCCCc1ccc(OCCCC[n+]2ccccc2)c(CCCCC)c1,-,.,-,-,.,.,.,.,CR mimetic CP=-;DHE fluor count=-
O=C(NC(=S)NNC(=O)c1ccccc1O)c1ccco1,-,-,57,-,-,28,.,.,CR mimetic CP=-;DHE fluor count=-;hGIII sPLA2 conf=-;535nm interf=-
Cc1cccc(NC(=O)c2cnc3scc(C)n3c2=O)c1,-,-,-,79.2,-,-,96.2,56.6,
Cc1ccc(Nc2nc(NCCO)nc3c2cnn3C)cc1Cl,-,-,-,81,-,-,120,16,
Cc1cc(C)n2nc(-c3ccc(Cl)cc3)cc2n1,-,-,-,98,-,-,120,27,CR mimetic CP=-;DHE fluor count=-
Cc1cc(C)n2nc(-c3ccc(Br)cc3)cc2n1,-,-,-,134,-,-,96,30,CR mimetic CP=-;DHE fluor count=-
Cc1ccsc1/C=N/NC(=O)c1ccccn1,-,-,-,-,-,-,.,.,
COc1ccc(-n2c(SCC(=O)Nc3ccc4cn[nH]c4c3)nnc2-c2ccccc2)cc1,.,-,.,.,-,-,.,.,
S=c1[nH]c(-c2ccccc2)cn1/N=C/c1cccnc1,-,-,-,81.9,-,-,101.8,16.9,
Cc1cccc2c1ncc1c(=O)n(-c3ccccc3)[nH]c12,-,-,-,135.5,-,-,128.5,32.5,
COc1ccccc1CCNC(=O)COc1cccc2c1OC(C)(C)C2,-,-,-,-,-,-,.,.,
CC(O)(c1ccccc1)c1nc(-c2cc3ccccc3o2)cs1 (stereo not given),.,-,.,.,-,-,.,.,
CCOC(=O)NC(=O)/C(C#N)=N/Nc1c(F)cccc1F,-,-,-,-,-,-,.,.,CR mimetic CP=-;DHE fluor count=-
CCc1c(C)nc2cc(-c3ccc(Cl)cc3)[nH]n2c1=O,-,-,-,113,-,-,95,22,CR mimetic CP=-;DHE fluor count=-
Cc1csc2ncc(C(=O)Nc3ccon3)c(=O)n12,-,-,-,120.2,-,-,115.2,12.5,
CCCCCc1ccc(OCCCC[n+]2ccc(C)cc2)c(CCCCC)c1,.,-,-,-,-,-,.,.,CR mimetic CP=-;DHE fluor count=-
Cc1cc(Br)ccc1NC(=O)CN(C)C(=O)c1cc([N+](=O)[O-])ccc1N1CCOCC1,-,-,-,92.0,-,-,84.0,53.0,
CCCc1cc(=O)n2[nH]c(-c3ccc(Cl)cc3)cc2n1,-,-,-,-,-,-,.,.,CR mimetic CP=-;DHE fluor count=-
S=C(CN1CCCC1=S)N1CCOCC1,.,-,-,-,-,-,.,.,
Nc1cc2c3c(cccc3c1)C(=O)N(CCN1CCCC1)C2=O,?,-,48,142,-,-,201,.,CR mimetic CP=-;DHE fluor count=-
CC(=O)n1cc([C@H]2C=C(C(=O)NCc3ccccc3)O[C@@H](OCCCCO)C2)c2ccccc21,-,-,-,87,-,-,106,61,
O=C1OCC(O)=C1Cc1ccccc1,.,-,.,.,-,-,.,.,
SMILES,HIF act,PLC-beta3 inh,CR mimetic SO,AHR act,PLC-gamma1 inh,HGIII-sPLA2 inh,AHR act confirm,PXR act counter,others
Nn1c(SCC(=O)Nc2ccc(F)cc2F)nnc1C1CCCCC1,-,-,-,-,-,-,.,.,CR mimetic CP=-;DHE fluor count=-
COc1ccc(C(=O)/C(C#N)=N/Nc2cccc([N+](=O)[O-])c2)cc1,-,-,.,.,-,-,.,.,
CCOc1ccccc1NC(=O)CC1Nc2cc(C)c(C)cc2NC1=O (stereo not given),-,-,-,-,-,-,.,.,
O=C(NCc1cccnc1)c1ccc(-c2ccccc2[N+](=O)[O-])o1,-,-,-,87,-,-,95,39,
Clc1ccc(C2=NN=C3COc4ccccc4N3C2)cc1,-,-,-,88,-,-,118,24,
O=C(Nc1ccc(Cl)cc1)c1ccc(Br)cc1F,-,-,-,97,-,-,130,65,
Cc1sc(N/N=C/c2ccco2)nc1-c1ccccc1,-,-,-,170,-,-,80,31,
O=C(Nc1nc2ccc(F)cc2s1)c1cccs1,-,-,-,99,-,-,136,-,
COc1cc(OC)nc(Nc2nc(C(N)COCc3ccccc3)cs2)n1 (stereo not given),.,-,.,.,-,-,.,.,
CC(C)c1ccc(Nc2ncccc2C(=O)O)cc1,-,-,-,-,-,-,.,.,
O=C1NC(c2cccs2)Nc2sc3c(c21)CCCC3 (stereo not given),-,-,-,93,-,-,128,37,
CCC(C)N(C(=O)CSc1nnc(-c2cccnc2)n1C1CCCCC1)C(C)CC (stereo not given),.,-,.,.,-,-,.,.,
COc1cc2c(c(OC3OC(CO)C(O)C(O)C3O)c1)C(=O)CC(c1ccc(O)cc1)O2 (stereo not given),.,-,.,.,-,-,.,.,
COc1ccc(/C=C/S(=O)(=O)NCc2ccc(F)cc2)c(CNC(=O)OC(C)(C)C)c1,.,-,.,.,-,-,.,.,
CCn1c(SCC(=O)Nc2ccc(OC)c(OC)c2)nnc1-c1cccs1,-,-,-,-,12,-,.,.,CR mimetic CP=-;DHE fluor count=-;PLCgamma1 ctr=-;PLCbeta3 conf=-

# Screening data (PubChem)
